Seven compounds from PubChem BioAssay (EPA / NIEHS) can be followed below.

Read-out in one test: Decorin, DCN (gene 1634)
Kind of test: BSK_MyoF_Decorin: BioMAP Diversity Plus: MyoF Assay for Decorin Biomarker Activity (AID 2284265). The following applies: primary human lung fibroblasts. The method, boiled down: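 Decorin protein was quantified by ELISA 24 h after chemical addition to primary human lung fibroblasts and analysed as increase over DMSO. Cytotoxicity was tracked in parallel cultures by SRB total-protein staining read at 560 nm.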

A short description of test [1]: BSK_MyoF_SRB: Viability Assessment in the BioMAP Diversity Plus: MyoF Assay (AID 2284267).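 Note: total protein by SRB absorbance in parallel cultures as cytotoxicity measure; cells assessed 24 h after compound addition.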 Particulars: primary human lung fibroblasts. An outline of the steps: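 Human lung fibroblasts dosed with chemical and assessed 24 h later for overt cytotoxicity in parallel cultures. Total protein quantified by sulforhodamine B staining (0.1% SRB after 10% TCA fixation), read at 560 nm, analysed in positive direction versus DMSO baseline.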

Read-out in test [2]: Matrix Metallopeptidase 1 (MMP1), MMP1 (gene 4312)
In words: BSK_MyoF_MMP1: BioMAP Diversity Plus: MyoF Assay for Matrix Metallopeptidase 1 (MMP1) Biomarker Activity (AID 2284268). The following applies: primary human lung fibroblasts. The method, boiled down: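 Human lung fibroblasts (MyoF system) exposed to chemical for 24 h in 96-well format; MMP1 biomarker quantified by ELISA, with activity fitted in the positive direction relative to DMSO baseline.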

Read-out in test [3]: TIMP metallopeptidase inhibitor 1 (TIMP1), TIMP1 (gene 7076)
In words: BSK_MyoF_TIMP1: BioMAP Diversity Plus: MyoF Assay for TIMP metallopeptidase inhibitor 1 (TIMP1) Biomarker Activity (AID 2284269). Particulars: primary human lung fibroblasts. The method, boiled down: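 ELISA quantified TIMP-1 levels after 24 h dosing of primary human lung fibroblasts, with DMSO as baseline. Parallel SRB total protein staining (0.1% SRB after TCA fixation, 560 nm) flagged overt cytotoxicity.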

Read-out in test [4]: KRT18 (gene 3875)
Kind of test: BSK_BF4T_Keratin818: BioMAP Diversity Plus: BF4T Assay for Keratin 818 Biomarker Activity (AID 2284266). The following applies: primary human bronchial epithelial cells with fibroblasts. An outline of the steps:
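Co-culture of human bronchial epithelial cells and dermal fibroblasts, chemical exposure 24 h. Keratin 8/18 measured by ELISA; positive-direction fit vs DMSO. SRB total protein run in parallel cultures for cytotoxicity.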

Read-out in test [5]: Matrix Metallopeptidase 3 (MMP3), MMP3 (gene 4314)
Kind of test: BSK_BF4T_MMP3: BioMAP Diversity Plus: BF4T Assay for Matrix Metallopeptidase 3 (MMP3) Biomarker Activity (AID 2284271). The following applies: primary human bronchial epithelial cells with fibroblasts. An outline of the steps:
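Co-culture of human bronchial epithelial cells and dermal fibroblasts dosed 24 h; MMP-3 measured by ELISA, positive-direction fit versus DMSO. Cytotoxicity tracked by SRB total-protein staining (560 nm) in parallel cultures.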

Read-out in test [6]: Tissue plasminogen activator (tPA), PLAT (gene 5327)
In words: BSK_BF4T_tPA: BioMAP Diversity Plus: BF4T Assay for Tissue plasminogen activator (tPA) Biomarker Activity (AID 2284272). The following applies: primary human bronchial epithelial cells with fibroblasts. An outline of the steps: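 tPA level quantified by ELISA at 24 h post-treatment in bronchial epithelial/dermal fibroblast co-cultures, gain of signal scored against DMSO baseline. Parallel cultures stained with 0.1% SRB (560 nm) to flag overt cytotoxicity.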

Read-out in test [7]: Matrix Metallopeptidase 9 (MMP9), MMP9 (gene 4318)
In words: BSK_BF4T_MMP9: BioMAP Diversity Plus: BF4T Assay for Matrix Metallopeptidase 9 (MMP9) Biomarker Activity (AID 2284276). Particulars: primary human bronchial epithelial cells with fibroblasts. The method, boiled down: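 Co-culture of human bronchial epithelial cells and dermal fibroblasts dosed for 24 h; MMP-9 quantified by ELISA and fitted upward versus DMSO. Cytotoxicity monitored in parallel cultures by SRB total-protein staining at the biomarker time point.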

Read-out in test [8]: Interleukin-8 (IL8), CXCL8 (gene 3576)
In words: BSK_IMphg_IL8: BioMAP Diversity Plus: IMphg Assay for Interleukin-8 (IL8) Biomarker Activity (AID 2284277). The following applies: primary human endothelial cells with macrophages. The method, boiled down: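 Co-culture of human venular endothelial cells and macrophages exposed to chemicals for 24 h; IL-8 quantified by ELISA and compared against the DMSO baseline, with SRB total-protein staining in parallel cultures for cytotoxicity.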

Read-out in test [9]: Intercellular Adhesion Molecule 1 (ICAM1), ICAM1 (gene 3383)
Kind of test: BSK_BE3C_ICAM1: BioMAP Diversity Plus: BE3C Assay for Intercellular Adhesion Molecule 1 (ICAM1) Biomarker Activity (AID 2284278).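 For outcome: cell-surface ICAM-1 protein level quantified by ELISA.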 The following applies: primary human bronchial epithelial cells. An outline of the steps:
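Primary human bronchial epithelial cells were exposed to compound for 24 h, after which cell-surface ICAM-1 was quantified by ELISA. Activity was fitted in the gain-of-signal direction against DMSO as negative control and baseline.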

Read-out in test [10]: Interferon-inducible T-cell alpha chemoattractant (ITAC), CXCL11 (gene 6373)
In words: BSK_BE3C_ITAC: BioMAP Diversity Plus: BE3C Assay for Interferon-inducible T-cell alpha chemoattractant (ITAC) Biomarker Activity (AID 2284279). The following applies: primary human bronchial epithelial cells. The method, boiled down: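 ELISA for I-TAC in primary human bronchial epithelial cultures 24 h post-treatment, fitted relative to DMSO baseline in positive direction. Cytotoxicity checked in parallel cultures by sulforhodamine B protein staining.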

Read-out in test [11]: Interleukin-8 (IL8), CXCL8 (gene 3576)
Kind of test: BSK_BE3C_IL8: BioMAP Diversity Plus: BE3C Assay for Interleukin-8 (IL8) Biomarker Activity (AID 2284280). The following applies: primary human bronchial epithelial cells. An outline of the steps: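 ELISA read-out of IL-8 in human lung bronchial epithelial primary cell cultures, 24 h post-dosing; endpoint analysed as signal increase relative to DMSO baseline.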

Read-out in test [12]: Epidermal growth factor receptor (EGFR), EGFR (gene 1956)
In words: BSK_BE3C_EGFR: BioMAP Diversity Plus: BE3C Assay for Epidermal growth factor receptor (EGFR) Biomarker Activity (AID 2284281). Particulars: primary human bronchial epithelial cells. The method, boiled down: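 Primary human lung bronchial epithelial cells; compound, 24 h; EGFR measured by ELISA; positive-direction fit vs DMSO baseline.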

Read-out in test [13]: KRT18 (gene 3875)
In words: BSK_BE3C_Keratin818: BioMAP Diversity Plus: BE3C Assay for Keratin 818 Biomarker Activity (AID 2284282). Particulars: primary human bronchial epithelial cells. The method, boiled down:
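Human primary bronchial epithelial cells in the BE3C system were exposed to test chemical for 24 h, then Keratin 8/18 was quantified by ELISA. Activity was fitted in the positive direction against DMSO as negative control and baseline.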

Read-out in test [14]: Matrix Metallopeptidase 9 (MMP9), MMP9 (gene 4318)
In words: BSK_BE3C_MMP9: BioMAP Diversity Plus: BE3C Assay for Matrix Metallopeptidase 9 (MMP9) Biomarker Activity (AID 2284283). Particulars: primary human bronchial epithelial cells. The method, boiled down:
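MMP9 is measured by ELISA after a 24 h compound exposure of primary human bronchial epithelial cultures. Parallel SRB staining gives overt cytotoxicity. Values fitted in the positive direction against DMSO.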

Read-out in test [15]: Plasminogen activator inhibitor-1 (PAI1), SERPINE1 (gene 5054)
Kind of test: BSK_CASM3C_PAI1: BioMAP Diversity Plus: CASM3C Assay for Plasminogen activator inhibitor-1 (PAI1) Biomarker Activity (AID 2284284).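 Note: PAI-1 protein level measured by ELISA 24 h after dosing.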 Particulars: primary human coronary artery smooth muscle cells.

“And” between values parts separate entries of the source, which are not always exact repeats. Equal entries are not always repeated. Some structures have more than one record in an assay (separate samples or runs), and their calls can disagree. The source made the active and inactive calls. Rule for the calls: active = hit-call score of the fitted dose curve at least 0.9, where 1 is the maximum; inactive = score below 0.9.

Turning to `CC(CCl)OP(=O)(OC(C)CCl)OC(C)CCl` (stereo unspecified), the outcome was “inactive” with Decorin, DCN (gene 1634); “inactive” in test [1]; “inactive” in [2]; “inactive” in test [3].

As for `O=C(O)C(F)(OC(F)(F)C(F)(OC(F)(F)C(F)(F)C(F)(F)F)C(F)(F)F)C(F)(F)F` (stereo unspecified), the outcome with Decorin, DCN (gene 1634) was “inactive”; with KRT18 (gene 3875) [4] it was “inactive”; in test [1], “inactive”; in test [2], “inactive”; in [3], “inactive”; in test [5], “inactive”. The outcome in test [6], in [7], in test [8], in [9], in test [10] and in test [11] was inactive. In addition, the outcome (in test [12]; with KRT18 (gene 3875) [13]; in test [14]; in [15]) was inactive. Moreover, the AC50 (usually the concentration giving half of the maximal activity seen) in test [11] is 25 nM (active).

For the compound `C=CC(=O)OCC(F)(F)C(F)(F)C(F)(F)C(F)(F)COC(=O)C=C`, the half-maximal activity concentration (AC50) was 15.7 µM (active) and 17 µM (active) in the test with Decorin, DCN (gene 1634); 17.1 µM (active) and 18.2 µM (active) in test [1]; 14.1 µM (active) and 18.7 µM (active) in [3]; 55.4 µM (active) and 6.99 µM (active) in test [5]; 8.21 µM (active) and 9.07 µM (active) in [6]; 18.2 µM (active) in [7]. Further, the AC50 was 26.3 µM (active) and 25.9 µM (active) in [9]; 45.3 µM (active) and 39.4 µM (active) in [10]; 7.98 µM (active) and 7.77 µM (active) in test [11]; 7.87 µM (active) and 14.5 µM (active) in [12]; 10.7 µM (active) with KRT18 (gene 3875) [13]; 7.28 µM (active) and 11.8 µM (active) in test [14]. For the same compound, the AC50 in [15] was 53.7 µM (active) and 53.4 µM (active). The result (with KRT18 (gene 3875) [4]; in [2]; in test [7]; in [8]; in the test with KRT18 (gene 3875) [13]) was inactive.

Consider `FC(F)(F)C(F)(F)C(F)(F)CI`, for which the outcome in the test with Decorin, DCN (gene 1634) was “inactive”; with KRT18 (gene 3875) [4], “inactive”; in [1] it was “inactive”; in test [2] it was “inactive”; in test [3] it was “inactive”; in test [5], “inactive”. Further, the outcome in [6], in test [7], in test [9], in [10], in test [11] and in test [12] was inactive. The result (in the test with KRT18 (gene 3875) [13]; in test [14]; in [15]) was inactive.

Consider `C=C(C)C(=O)OCCC(F)(F)C(F)(F)C(F)(F)C(F)(F)C(F)(C(F)(F)F)C(F)(F)F`, for which the outcome with Decorin, DCN (gene 1634) was “inactive”; with KRT18 (gene 3875) [4] it was “inactive”; in test [1] it was “inactive”; in test [2], “inactive”; in test [3], “inactive”; in [5], “inactive”. Besides, the outcome (in test [6]; in [7]; in test [9]; in test [11]; in [12]; with KRT18 (gene 3875) [13]) was inactive. Besides, the result in test [14] and in test [15] was inactive.

For `CCN(CC)c1ccc2c(C)cc(=O)oc2c1`, the outcome in the test with Decorin, DCN (gene 1634) was “inactive”; in test [1] it was “inactive”; in test [2] it was “inactive”; in test [3], “inactive”.

In the case of `CCc1ccc(C(c2ccc(CC)cc2)C(Cl)Cl)cc1`, the outcome with Decorin, DCN (gene 1634) is “inactive”; in test [3], “inactive”. The values for the AC50 in test [1] and in test [2] were 25.7 µM (active) and 8.65 µM (active), respectively.
